Screening data (PubChem BioAssay)
A selection: hits, their analogues and other compounds. The true share with any hit is near 2.3%.
H9c2 TAG inh = triacylglycerol accumulation inhibition; H9c2 cells, Nile Red lipid (TAG) fluorescence; cells loaded with 200 µM oleic acid; inhibition, % at 12.5 µM; actives 0.66% (n = 230,000); AID 651582;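 active means pattern-corrected inhibition of lipid staining of at least 50% with the nuclear-stain viability signal not falling by more than 50%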
aSyn 5UTR inh = MLPCN primary screen, SNCA 5' untranslated region; alpha-synuclein 5'UTR reporter, inhibitor activity; inhibition, % (tested at 7.5 µM); actives 0.82% (n = 300,000); AID 1813; in the data active means inhibition above about 60%;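 further: H4 neuroglioblastoma cells stably carrying SNCA 5'UTR luciferase fusion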
697 NFkB inh = inhibitors of the PMA/ionomycin-induced NF-kB reporter in 697 B cells; actives 0.33% (n = 330,000); 697 B-cell NF-kB luciferase reporter, 16 h; AID 435022; inhibition, % at 4 µM; in the data active means inhibition above about 35%
Jurkat NFkB inh = inhibitors of the PMA/ionomycin-induced NF-kB reporter in Jurkat cells. PMA/ionomycin-induced NF-kB luciferase reporter, luminescence. inhibition, % at 4 µM. actives 0.53% (n = 330,000). AID 435003; in the data active means inhibition above about 50%
Gli-Sufu block = Gli-Sufu pathway antagonism | Sufu-KO-LIGHT fibroblasts, Gli luciferase reporter luminescence | inhibition, % at 5 µM | actives 0.74% (n = 340,000);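 active means inhibition above about 55%, limit read from the data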
Shn3 inh set2 = Schnurri-3 reporter inhibition in Clone20 osteoblasts. Clone20 osteoblast Shn3 3'UTR firefly luciferase, 24 h. inhibition, % at 12.5 µM. actives 0.52% (n = 360,000). AID 588674;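 active means mean inhibition of at least 75% with every replicate also reaching 75%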
Of the large screens only hits and unclear results are named; the others gave an inactive call.

CC(=O)C1=C(c2ccc(Br)cc2)C(=O)c2ccccc2C1=O	Shn3 inh set2 97 (no result: H9c2 TAG inh, 697 NFkB inh, Jurkat NFkB inh)
C[C@@H](CO)NC(=O)c1ccc2c3n(nc2c1)-c1ccccc1CO3	none
O=c1c(Br)c(Br)cnn1-c1ccccc1	H9c2 TAG inh 90.1, Shn3 inh set2 97.6 (no result: aSyn 5UTR inh, 697 NFkB inh, Jurkat NFkB inh)
Cc1nnc(NC(=O)c2nc(S(=O)(=O)Cc3ccccc3)ncc2Cl)s1	Shn3 inh set2 92 (no result: H9c2 TAG inh)
CC(=O)c1cccc(-c2csc3ncnc(Sc4nnnn4C)c23)c1	Shn3 inh set2 95 (no result: aSyn 5UTR inh, 697 NFkB inh, Jurkat NFkB inh, Gli-Sufu block)
Cn1nnnc1Sc1ncnc2scc(-c3ccc(Cl)cc3)c12	none (no result: aSyn 5UTR inh)
COC(=O)c1c(N2C(=O)Nc3ccccc3N2O)sc(C)c1C	none (no result: H9c2 TAG inh)
COc1ccccc1NC(=O)c1cc2ccccc2o/c1=N\O	none
COc1cc(-c2cc3nc4ccccc4n3c(N)c2C#N)cc(OC)c1OC	aSyn 5UTR inh inconclusive (no result: Shn3 inh set2)
O=C(NCc1ccccc1Cl)c1ccc2c(c1)OCO2	none (no result: H9c2 TAG inh)
O=C(NC1CCCN(CCc2ccccc2)C1)c1c[nH]c2ccccc12 (stereo not drawn)	none (no result: H9c2 TAG inh)
COc1ccc(N2CCN(S(=O)(=O)CCNC(=O)Cc3ccc([N+](=O)[O-])cc3)CC2)cc1	aSyn 5UTR inh 65.3 (no result: H9c2 TAG inh)
COc1ccc(C(=O)N2CCN(c3cccc(Cl)c3)CC2)c(OC)c1	none
COc1ccc(Nc2oc(COc3ccccc3OC)nc2C#N)cc1	aSyn 5UTR inh 98 (no result: H9c2 TAG inh)
Cc1c(C(=O)N2CCC(C)CC2)oc2ccc3c(c12)C(O)CC1(CCCCC1)O3 (stereo not drawn)	none (no result: H9c2 TAG inh)
COc1ccccc1NS(=O)(=O)c1cc(NC(=O)c2ccc(Cl)nc2)ccc1Cl	Shn3 inh set2 87 (no result: H9c2 TAG inh)
Cc1cc(C(=O)N[C@@H](c2ccccc2)[C@]2(C)C[C@H]2[C@@H](C)C(=O)Nc2ccc3ccccc3c2)no1	none
CC(C)c1ccc(NC(=O)Nc2nc(C(N)CCc3ccccc3)cs2)cc1 (stereo not drawn)	Shn3 inh set2 97 (no result: aSyn 5UTR inh, 697 NFkB inh, Jurkat NFkB inh, Gli-Sufu block)
CCC(=O)c1cn(CC(=O)Nc2cccc(C)c2C)c2ccccc12	Gli-Sufu block 72.6
Cc1ccc(C)c(OCC(=O)Nc2c[nH]c(=O)[nH]c2=O)c1	aSyn 5UTR inh 81 (no result: H9c2 TAG inh)
COc1ccc(NC2=CC(=O)CC(c3ccc(C)cc3)C2)c(OC)c1 (stereo not drawn)	none
COc1cccc(OCCn2cc(C(C)=O)c3ccccc32)c1	Shn3 inh set2 87.3
O=C(COC(=O)CCN1C(=O)/C(=C\C=C\c2ccccc2)SC1=S)Nc1ccc(Br)cc1	aSyn 5UTR inh 64.8
Cc1ccc(OCC(=O)Nc2c[nH]c(=O)[nH]c2=O)cc1C	none
Brc1ccc(-c2nc(-c3ccncc3)no2)cc1	none (no result: H9c2 TAG inh)
CCCCCCCCCCC[N+](C)(C)CC/C=C1/c2ccccc2Sc2ccc(Cl)cc21	Shn3 inh set2 92 (no result: H9c2 TAG inh)
CC1(C)NC(=O)N(CCSc2ccc(Cl)cc2)C1=O	none (no result: H9c2 TAG inh)
Cc1c(CCOC(=O)C23CC4CC(CC(C4)C2)C3)sc[n+]1Cc1ccccc1	none (no result: H9c2 TAG inh)
COc1cccc(-c2nc(NC3CCCC3)c3ccccc3n2)c1O	Shn3 inh set2 86 (no result: H9c2 TAG inh)
C[C@@H]1CN([C@H](C)CO)C(=O)CCCn2cc(nn2)CO[C@H]1CN(C)S(=O)(=O)c1ccc(F)cc1	none (no result: H9c2 TAG inh, aSyn 5UTR inh, 697 NFkB inh, Jurkat NFkB inh, Gli-Sufu block)
CC[C@]12c3[nH]c4cc(CCC(=O)N(C)C)ccc4c3CCN1C(=O)[C@@H](CC(=O)NCCN1CCOCC1)C[C@@H]2C(=O)N1CCN(C(=O)C2CC2)CC1	none (no result: aSyn 5UTR inh, Jurkat NFkB inh)
C/C(=N\Nc1nc2ccccc2[nH]1)c1ccccn1	aSyn 5UTR inh 87 (no result: H9c2 TAG inh, Gli-Sufu block)
CCOc1ccc(NC(=O)c2cc(OC)nc3ccccc23)cc1	aSyn 5UTR inh 83 (no result: H9c2 TAG inh)
COc1ccc(-c2c/c(=N\c3nc(-c4ccccc4)c(C)s3)c3ccccc3o2)cc1O	aSyn 5UTR inh 75 (no result: H9c2 TAG inh)
CCCc1c(C(=O)Nc2ccc(F)cc2F)cnn1-c1ccccc1	none
Cc1nc(-c2ccc(C(=O)Nc3ccccc3F)cc2)cs1	aSyn 5UTR inh 92.4
CCCNc1nc(-c2ccccc2)c(C(=O)OCC)cc1C#N	aSyn 5UTR inh 94
CCOc1cc(/C=C2\C(=O)N(Cc3ccc(C)cc3)C(C)=C2C(=O)OC)ccc1O	none
Nc1nonc1C(=O)NCCNc1ccc([N+](=O)[O-])cc1	none
CCOc1cc(C(=O)CSc2nnc(CNc3ccc(Cl)cc3)o2)ccc1NC(=O)CC	Shn3 inh set2 84 (no result: H9c2 TAG inh)
Cc1ccc(NC(=O)CCn2cnc3cc(C)c(C)cc32)cc1	none (no result: H9c2 TAG inh)
Cc1nc(C(=O)NNC(=O)c2c(-c3c(Cl)cccc3Cl)noc2C)cs1	aSyn 5UTR inh 62.7
CCOc1ccc(C(=O)Nc2ccc3nc(N4CCN(CC)CC4)cc(C)c3c2)cc1	aSyn 5UTR inh 67 (no result: H9c2 TAG inh)
CCn1c(/C=C/N(C(C)=O)c2ccccc2)[n+](CCCS(=O)(=O)[O-])c2cc(Cl)c(Cl)cc21	none
